Assay outcomes as filed in PubChem.
The sample as a whole holds a higher share of hits than the screen did.
HT1080 IDH1KD tx – toxicity to HT-1080 IDH1 knockdown cells (counter line); HT-1080 IDH1 knockdown viability, ATP luminescence, 48 h; Potency, µM (series often up to 46.1 µM), hits mostly cytotoxic; 360,000 compounds, 2% hits
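Knockdown cells (IDH1KD HT-1080) received compounds 2 h after plating at 750 cells/well and were kept 48 h at 37 °C in 5% FBS RPMI. A CellTiter-Glo luminescence read gave % activity for curve fitting.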
TDP1 cell CPT – DT40-hTDP1 cell growth loss with CPT | Potency, µM (top dose mostly 46.2 µM), hits mostly inhibitors | 420,000 compounds, 12% hits | chicken DT40 Tdp1-/-;hTDP1 cells + 20 nM CPT, ATP luminescence, 48 h; also: nearly all actives have a fitted effect of over 55% in size
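Chicken DT40 Tdp1-/- cells complemented with human TDP1, 400 cells/well, exposed to compounds plus 20 nM camptothecin for at least 48 h at 37 C; viability read as ATP content by CellTiter-Glo luminescence.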
IL-1B inflam inh – inhibitors of inflammasome signaling (IL-1 beta secretion); activity change, % at 57.5 µM; AID 743279; 360,000 compounds, 4.7% hits; THP-1 LPS/ATP IL-1B secretion, AlphaLISA, 16 h; active compounds read low; in the data active = activity change below about -50%; inconclusive = mostly about -30% to -49%
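Secreted IL-1B measured by AlphaLISA bead assay after 16 h compound exposure of THP-1 cells; compounds (final up to 57.5 uM) added 1 h before LPS (250 ng/mL) and ATP (1.25 mM) stimulation; lower signal means less secretion.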
ALOX12 inh – inhibitors of human 12S-lipoxygenase ALOX12; AID 1671190; P18054; Potency, µM (top dose mostly 108 µM), hits mostly inhibitors; 580,000 compounds, 1.1% hits; purified 12hLO, xylenol orange hydroperoxide absorbance
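Purified human 12hLO at 150 nM in 25 mM Hepes, 0.01% Triton X-100, pH 7.0, preincubated 15 min at room temperature with compound. Reaction started with 40 uM arachidonic acid, 30 min at room temperature. Hydroperoxide measured by Fe-xylenol orange, 573/405 nm absorbance ratio.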
TDP1 cell noCPT – qHTS for Inhibitors of human tyrosyl-DNA phosphodiesterase 1 (TDP1): qHTS in cells in absence of CPT; DT40 Tdp1-/- hTDP1 cells, no CPT, ATP luminescence, 48 h; Potency, µM (highest dose often 46.2 µM), most hits filed as inhibitors; 420,000 compounds, 15% hits; also: nearly all actives have a fitted effect of over 55% in size
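No-CPT arm: Tdp1-/-;hTDP1 DT40 cells (400/well) plus compounds, incubated ≥48 hr at 37 °C. Readout CellTiter-Glo luminescence.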
HT1080-NT tox – kills 2HG-producing HT-1080-NT fibrosarcoma cells; HT-1080-NT fibrosarcoma viability, CellTiter-Glo ATP luminescence, 48 h; Potency, µM (titrated, usually from 46.1 µM), most hits filed as cytotoxic; 360,000 compounds, 1.6% hits; AID 686970;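 also: NT is the 2HG producing partner of a matched IDH1 knockdown line; nearly all actives have a fitted effect of over 55% in size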
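750 cells/well, RPMI + 5% FBS; 2 h settle, compound pin-transfer, 48 h at 37 degrees C. CellTiter-Glo 10 min RT, luminescence. Normalized to DMSO and media-only wells.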
A number is an active result; i = inactive; ? = inconclusive; nt = no result given; [ ] = remark or other dose. Unless noted, calls follow the shape of the dose curve; as a rule, active = well fitted curve in the direction sought with a large enough effect; inconclusive = small, poorly fitted or top-dose-only effect, or another doubt; inactive = no such curve, though single readings can be large; an effect the other way counts as inactive or inconclusive.

SMILES	HT1080 IDH1KD tx	TDP1 cell CPT	IL-1B inflam inh	ALOX12 inh	TDP1 cell noCPT	HT1080-NT tox
N#Cc1cccc(NC(=O)NC[C@H]2C[C@@H]3CCN2C[C@@H]3CN2CCOCC2)c1	nt	nt	nt	i	nt	nt
c1ccc2c(CN3CCOCC3)c[nH]c2c1	i	?	i	i	?	i
C=C[C@H]1CN2CC[C@H]1C[C@@H]2CNC(=O)N1CCOCC1	nt	nt	nt	i	nt	nt
COC(=O)C1=C(N)Oc2cc(C)oc(=O)c2C12C(=O)Nc1ccccc12 (stereo not drawn)	i	?	i	i	16µM	i
CCCN1CC2(CCN(C)CC2)CC1C(=O)N(C)Cc1ccon1 (stereo not drawn)	nt	nt	nt	i	nt	nt
COC(=O)C1=C(c2ccccc2)C[C@@H]2CC[C@H]1N2C(=O)NCc1ccccc1	i	i	i	i	i	i
CC(=O)OC1CC(OC2C(O)CC(OC3C(O)CC(OC4CC(O)C5(C)C(CC[C@@H]6[C@@H]5CCC5(C)C(C7=CC(=O)OC7)CCC65O)C4)OC3C)OC2C)OC(C)C1O (stereo partly drawn)	nt	nt	nt	i	nt	nt
NCc1ccccc1Sc1ccccc1CO	nt	?	nt	i	?	nt
O=C(c1ccccc1F)c1cn(CC(=O)N2CCCC2)c2ccccc12	i	?	i	i	16.4µM	i
OC[C@H]1O[C@@H](n2cnc3cc(Cl)c(Cl)cc32)[C@H](O)[C@H]1O	nt	16µM	nt	i	?	nt
COC(=O)C1=C(c2cccc(C#N)c2)C[C@@H]2CC[C@H]1N2C(=O)NCc1cccc2ccccc12	i	?	i	i	i	i
C=C[C@H]1CN2CC[C@H]1C[C@@H]2CNS(=O)(=O)c1ccc(C)cc1	nt	nt	nt	i	nt	nt
COC(=O)C[C@]1(C(=O)OC)CN(C#N)N(c2ccc(Cl)cc2)C12c1ccccc1-c1ccccc12	4.1µM	1µM	-105	i	0.92µM	10µM
CC(C)OP(=O)(OC(C)C)C(Nc1ccc([N+](=O)[O-])cc1)c1cccc([N+](=O)[O-])c1 (stereo not drawn)	?	?	i	i	18µM	i
C[C@H]1CCC/C=C/[C@@H]2C[C@H](O)C[C@H]2[C@@H](O)/C=C/C(=O)O1	0.146µM	0.184µM	-53.5	i	0.581µM	?
O=C1NC(=O)N(Cc2ccc(F)cc2)C(=O)/C1=C\C=C\c1ccco1	?	7.31µM	-95.6	?	7.31µM	20.6µM
CC(C)c1ccc2oc(-c3ccc(NC(=O)c4cc5ccccc5o4)cc3)nc2c1	nt	i	nt	?	?	nt
C=CCNc1nnc(Sc2ncccc2[N+](=O)[O-])s1	i	5.2µM	i	?	7.3µM	i
COC(=O)C1=C(c2cccc(OCc3ccccc3)c2)C[C@@H]2CC[C@H]1N2C(=O)NCCCc1ccccc1	i	?	i	i	?	i
CCCCN1C(=O)/C(=C/c2ccc(N(C)C)cc2)C(=O)N(Cc2ccco2)C1=O	i	i	?	?	i	i
CCCCCOc1ccc(C)cc1CN(CCCl)CCCl	?	16µM	nt	i	16µM	i
O=C1NC(=O)C(=Cc2ccc(-c3cc(Cl)ccc3[N+](=O)[O-])o2)C(=O)N1	i	16µM	i	6.3µM	?	i
CC(C)CCN1CCC2(COc3ccncc3[S+](=O)([O-])N2)C1 (stereo not drawn)	nt	nt	nt	i[6.33 µM]	nt	nt
CCOC(=O)C1(c2ccccc2)CCN(CCC(=O)Nc2ccccc2OC)CC1	i	20.6µM	i	i	11.6µM	i
Cc1ccc(-n2c(O)c(/C=C3/C(c4ccccc4)=Nc4ccccc43)c(=O)[nH]c2=O)cc1	?	5.8µM	-58	?	7.3µM	7.3µM
COc1ccccc1N1CCN(Cc2c[nH]c3ccccc23)CC1	?	4.1µM	nt	?	5.8µM	?
CC(=Cc1csc(C)n1)[C@@H]1C[C@H]2O[C@@H]2CCC[C@H](C)[C@@H](O)[C@@H](C)C(=O)C(C)(C)[C@@H](O)CC(=O)O1	nt	nt	nt	i	nt	nt
